D1 antag – antagonists of human D1 dopamine receptor; activity change, negative = inhibition, % at 10 µM; AID 504652; HEK293 TREx D1 cells, calcium flux, dopamine EC80; stronger effect = lower value; P21728; 360,000 compounds, 3.2% hits; in the data active = activity change below about -30%; also: % is scaled to controls: 0 for no effect and ±100 for the full control effect
Target sequence (P21728 whole entry, looked up): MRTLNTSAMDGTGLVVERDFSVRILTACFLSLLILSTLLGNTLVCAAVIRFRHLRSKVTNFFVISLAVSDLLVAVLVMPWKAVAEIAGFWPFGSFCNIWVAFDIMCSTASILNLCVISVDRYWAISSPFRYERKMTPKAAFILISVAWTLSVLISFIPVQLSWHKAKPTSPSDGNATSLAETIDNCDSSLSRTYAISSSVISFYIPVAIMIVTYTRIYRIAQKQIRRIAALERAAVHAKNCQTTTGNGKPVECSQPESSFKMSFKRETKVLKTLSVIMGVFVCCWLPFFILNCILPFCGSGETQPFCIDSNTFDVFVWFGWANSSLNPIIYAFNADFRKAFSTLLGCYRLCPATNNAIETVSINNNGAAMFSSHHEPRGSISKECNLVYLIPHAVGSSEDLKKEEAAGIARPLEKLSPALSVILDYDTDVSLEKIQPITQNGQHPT
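Allosteric or orthosteric antagonism assessed as attenuation of the calcium response to EC80 dopamine, added 180 s after compound, in induced HEK293 Trex D1 cells loaded with no-wash calcium dye.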
TRHR PAM – allosteric enhancers of human TRH receptor; P34981; TRHR cells, fluo-8 calcium fluorescence, EC20 TRH enhancement; enhancement, % at 2 µM; 360,000 compounds, 0.66% hits; in the data active = enhancement above about 30%; also: 0% is about no effect
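TRHR-expressing cells loaded with fluo-8 calcium dye were read kinetically (ex 480/em 530) during compound addition, then stimulated with an EC20 of TRH (10 nM final). Enhancement of the Gq-mediated intracellular calcium response was scored.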
TRHR agonist – activates the human TRH receptor; P34981; TRHR cells, calcium flux fluo-8, FDSS agonist mode; activation, % at 2 µM; 360,000 compounds, 0.18% hits; also: 0% is about no effect
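In this calcium-flux screen, cells bearing human TRHR are dye-loaded with fluo-8, baselined for 10 cycles, then exposed to library compounds; positive kinetic calcium responses during the agonist phase mark hits, with TRH as control.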
D1 agonist – activates the human D1 dopamine receptor. P21728. HEK293 T-REx D1 cells, calcium flux, agonist mode. activation, % at 2 µM. 360,000 compounds, 1% hits. AID 504660; also: 0% is about no effect
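Tetracycline-induced HEK293 TREx D1 cells, force-coupled to calcium signalling, were dye-loaded with a no-wash calcium kit. Compound was pin-added after a 10 s baseline. Fluorescence was read kinetically at 1 cycle/s for 180 s, with calcium rises flagged as agonism.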
D1 potentiator – potentiators of human D1 dopamine receptor; potentiation, % at 10 µM; AID 504651; HEK293 TREx D1 cells, calcium flux, dopamine EC20 potentiation; P21728; 360,000 compounds, 0.036% hits; in the data active = potentiation above about 30%; also: 0% is about no effect
The depositor's hits bear a star. Sampled rows, rich in hits. Any-hit rate of the full collection: about 4.6%. Rule as the data show it, unless noted: active = activation above about 30%; inactive = the rest.

SMILES | D1 antag | TRHR PAM | TRHR agonist | D1 agonist | D1 potentiator
Cc1ccccc1CNC(=O)C1CCN(S(=O)(=O)Cc2ccccc2)CC1 | -7 | 2 | 1 | 4 | -2
Cc1cccc(OCC(=O)Nc2cc(Cl)ccc2-n2cncn2)c1C | -19 | 21 | 1 | 2 | -5
CCc1ccccc1NS(=O)(=O)c1ccc2[nH]cc(C(=O)N(CC)Cc3ccccc3)c(=O)c2c1 | -3 | -2 | 1 | 0 | 0
CCOCCCNC(=S)N1CCN(c2nc(-c3ccccc3)cs2)CC1 | -20 | 13 | -1 | 3 | -9
CCOc1ccc(S(=O)(=O)Nc2cccc(C(=O)N(C)Cc3cccc(OC)c3OC)c2)cc1 | -32* | 2 | -1 | 7 | -6
Cc1cc(C)nc(Nc2n[nH]c(Cc3ccccc3)n2)n1 | 5 | 75* | 18 | 1 | 4
Cc1ccc(Cl)cc1N1CCN(C(=O)c2ccc(C)c(-n3c(C)nc4cccnc43)c2)CC1 | -32* | 0 | -1 | 69* | 3
COC(=O)CCCC(=O)N1CCCC(C(=O)c2ccc(-c3ccccc3)cc2)C1 (centres undefined) | -30* | 3 | -1 | 4 | -9
CCOc1cc(CNC2CCCC2)cc(Cl)c1OCc1ccc(F)cc1 | -7 | 24 | 0 | 102* | 42*
COCCn1c(SCC(=O)N2CCN(c3ccccc3)CC2)nc2c(c1=O)SC(C)C2 (centres undefined) | -35* | -12 | -1 | 0 | -7
CC(=O)c1cccc(NC(=O)c2ccc(OC3CSC3)cc2)c1 | -15 | -5 | 1 | 6 | -3
COc1cc(S(=O)(=O)N2CCCCC2)ccc1NC(=O)c1ccccc1Cl | -18 | -1 | -1 | 2 | -3
COc1ccccc1-c1cc(C2CC2)nc(N)c1C#N | 11 | 6 | -1 | 3 | 0
O=C(Nc1nnc(SCc2ccccc2)s1)C1=COCCO1 | -4 | -5 | 1 | 4 | -4
CCOc1ccccc1N(C)C(=O)c1nn(-c2ccc(C)cc2)c(=O)c2c1c1ccccc1n2C | 5 | 1 | 1 | -2 | 1
CCCN1C(=O)c2ccccc2CC1(C)C(=O)NC1CCCCC1 (centres undefined) | 12 | -7 | 0 | -2 | 1
Cc1ccc(-n2c(C)n[nH]c2=S)cc1 | 14 | 11 | 0 | 0 | 0
CS(=O)(=O)c1ccc2nc(NC(=O)CCNC(=O)c3ccc(Cl)cc3)sc2c1 | -47* | -9 | 1 | 0 | -4
COc1ccc(C2CC(c3ccccc3)=NN2C(=O)COC(=O)c2cc(S(=O)(=O)N3CCOCC3)ccc2Cl)cc1 (centres undefined) | -14 | 40* | 1 | 9 | 0
CN(C)S(=O)(=O)c1ccc(NC(=O)C2CC3C=CC2C3)cc1 (centres undefined) | -30* | 6 | 0 | 1 | -2
COc1ccc(N2CCN(C(=O)c3cnn(-c4ccc(OC)cc4)c3C3CCN(C(=O)OC(C)(C)C)CC3)CC2)cc1 | -31* | 4 | -1 | 0 | -6
COc1cc2c(cc1OC)n(CC(=O)c1ccc(C)cc1C)c(=O)n1nc(CCn3nc(C)cc3C)nc21 | 20 | -6 | 0 | 0 | -2
O=C(NCc1cccc(Cl)c1)c1cccc(C(F)(F)F)c1 | -33* | 14 | 0 | 2 | -9
CC1(C(=O)NCCOc2ccccc2Cl)CC1(Cl)Cl (centres undefined) | -65* | 1 | 0 | 1 | -5
N#Cc1cccc(NC(=O)c2ccccc2C(=O)O)c1 | 0 | -1 | 1 | 3 | -2
SMILES | D1 antag | TRHR PAM | TRHR agonist | D1 agonist | D1 potentiator
O=C(NCc1ccncc1)c1cc(F)c(F)cc1Cl | -40* | -2 | 0 | 0 | -4
COc1ccc([C@H](NC(=O)OC(C)(C)C)C(=O)OC(C)(C)C)cc1 | -47* | -5 | 0 | 0 | -8
CCOc1ccc(NC(=O)Cn2nc(Cc3ccncc3)c3ccccc3c2=O)cc1 | -4 | 38* | -2 | 0 | -1
CCCCn1cc(S(=O)(=O)c2ccccc2)c(=O)c2cc(F)c(N3CCN(CCC)CC3)cc21 | 15 | 5 | 0 | -1 | 2
CC(C)(C)OC(=O)NCCCCCc1nnc(SCC(N)=O)o1 | -39* | 2 | 0 | 1 | -5
Cc1cc(C)nc(/N=C(\N)Nc2ccc([N+](=O)[O-])cc2)n1 | 4 | 4 | 6 | 21 | -5
CCCN1CCN(CCCNC(=O)c2ccc3c(c2)sc2nc(-c4ccc(C)cc4)cn23)CC1 | -30* | 1 | 0 | 2 | -2
C=CCNC(=O)C1CC(=O)N(c2ccc(OCC(=O)Nc3ccc(C)cc3)cc2)C1 (centres undefined) | -31* | 3 | 0 | 0 | -11
O=C(Cc1ccccc1)Nc1ccc(Br)c(Cl)c1 | -55* | 3 | -1 | 22 | -11
COc1ccc(CNS(=O)(=O)c2ccc3c(c2)N(C(C)=O)CC(C)S3)cc1 (centres undefined) | 1 | -2 | 0 | 11 | -4
Clc1ccc(OCCCNCc2ccccc2)c2ccccc12 | -2 | 2 | 1 | 31* | 16
CC1CCN(C(=O)CCc2nc3cc(S(=O)(=O)N(C)C)ccc3n2C)CC1 | -32* | -1 | 0 | 0 | 11
O=S(=O)(c1ccc(-c2cc(C(F)(F)F)on2)s1)N1CCN(c2cccc(Cl)c2)CC1 | -5 | 8 | 0 | 3 | -4
CC(C)Cn1c(=O)c2ccccc2n2c(CCC(=O)NCc3ccc(Cl)cc3)nnc12 | -1 | -1 | 0 | 1 | -2
Cc1ccnc(NS(=O)(=O)c2ccc(NC(=O)C3CCCCC3C(=O)O)cc2)n1 (centres undefined) | 9 | 7 | 0 | 2 | 14
CC(C)CCOc1cccc(OCC(=O)Nc2ccncc2)c1 | -31* | -4 | 1 | 13 | -6
O=c1oc2ccc3ccccc3c2cc1-c1nnc(Nc2ccccc2)s1 | 9 | -1 | 3 | 10 | 3
O=[N+]([O-])c1cc(-c2ccc(/C=N/n3cnnc3)o2)ccc1Cl | -6 | -4 | 0 | 1 | -4
N#Cc1ccc2c(c1)C[C@]1(c3ccsc3)Oc3c(c(=O)oc4ccccc34)C2O1 | 11 | -4 | 2 | 4 | -2
CCn1ccc2cc(S(=O)(=O)N3CCC(C(=O)NCC(C)c4ccccc4)CC3)ccc21 (centres undefined) | -18 | -2 | 0 | 8 | -4
CCOc1ccc(N(C(C)C(=O)NN=C2CCCCCCC2)S(C)(=O)=O)cc1 (centres undefined) | -33* | 6 | -1 | 0 | -8
CC(C)CCNC(=O)C(=O)Nc1cc2c3c(c1)CCC(=O)N3CCC2 | 4 | 2 | -1 | 1 | -11

High-throughput results (PubChem)
